A number with no mark means an inactive call. Calls of active or inactive are those of the source.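 How the source made its calls: active means blocks over 70% of labeled estradiol binding at 10 µM, or over a set limit at 100 nM; inactive means the rest.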
The molecules below were run against Estrogen receptor beta (Homo sapiens) (UniProt Q92731) (assay: displacement of fluorescent estrogen from ERbeta – cell-based, Cos7 ERbeta-GFP, flow cytometry, primary screen (AID 1210;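 further: 0% = DMSO vehicle wells and 100% = complete loss of labeled estradiol signal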)). Settings: fluorescent estrogen binding, at 10 µM, stronger effect = higher value.
Chain of Estrogen receptor beta (Homo sapiens) (Q92731 whole entry, looked up): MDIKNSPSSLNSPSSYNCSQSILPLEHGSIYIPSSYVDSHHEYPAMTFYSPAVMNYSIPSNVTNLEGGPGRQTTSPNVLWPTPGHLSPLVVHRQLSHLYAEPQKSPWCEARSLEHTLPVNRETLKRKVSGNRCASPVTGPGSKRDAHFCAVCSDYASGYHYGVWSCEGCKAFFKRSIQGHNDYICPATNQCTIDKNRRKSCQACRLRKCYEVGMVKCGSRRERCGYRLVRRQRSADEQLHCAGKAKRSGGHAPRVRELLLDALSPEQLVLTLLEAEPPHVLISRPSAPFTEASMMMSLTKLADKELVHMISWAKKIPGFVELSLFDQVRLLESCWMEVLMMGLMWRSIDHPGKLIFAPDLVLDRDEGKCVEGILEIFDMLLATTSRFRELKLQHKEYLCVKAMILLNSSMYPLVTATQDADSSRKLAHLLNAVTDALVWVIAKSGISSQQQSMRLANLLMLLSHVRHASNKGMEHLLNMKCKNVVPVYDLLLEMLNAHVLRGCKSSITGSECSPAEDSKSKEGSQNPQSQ

SMILES | inhibition
CCNCC1(c2ccc(OC)c(OC)c2)CCCC1 | 14%
CC1(C)CC(CCNCc2ccc3c(c2)OCO3)(Cc2ccccc2)CCO1 (stereo unspecified) | 16%
O=C(O)c1cccc2c1NC(c1cccc([N+](=O)[O-])c1)C1CC(Sc3ccccc3[N+](=O)[O-])C(Cl)C21 (stereo unspecified) | 67%
COc1ccc(C2(CN)CCCC2)cc1 | 5%
C[C@H]1CCC[C@@H](O)CCC/C=C/c2cc(O)cc(O)c2C(=O)O1 | 71% (active)
CC(=O)c1ccc2c(c1)C1C(Cl)C(Sc3ccccc3[N+](=O)[O-])CC1C(c1ccccc1[N+](=O)[O-])N2 (stereo unspecified) | 36%
COc1ccc(Cn2c(N)c(C(=O)NCc3ccco3)c3nc4ccccc4nc32)cc1 | 64%
COc1ccc(CC2NCCc3cc(OC)c(OC)cc32)cc1OC (stereo unspecified) | 10%
Cc1ccc2c(c1Cl)NC(C(=O)O)C1CC(Sc3ccccc3[N+](=O)[O-])C(Cl)C21 (stereo unspecified) | 21%
CC(=O)c1ccc2c(c1)C1C(Cl)C(Sc3ccccc3[N+](=O)[O-])CC1C(C(=O)O)N2 (stereo unspecified) | 34%
CCOc1ccccc1N1C(=O)NC(=O)C(CCc2ccncc2)(CCc2ccncc2)C1=O | 41%
NC(=O)c1ccc(N=Nc2c(O)[nH]c(=O)[nH]c2=O)cc1 | 11%
O=C(O)c1cccc2c1NC(C(=O)O)C1CC(Sc3ccccc3[N+](=O)[O-])C(Cl)C21 (stereo unspecified) | 0%
O=C1C2CCN(CC2)C1Cc1ccc(O)cc1 (stereo unspecified) | 19%
O=C(O)c1ccc2c(c1)C1C(Cl)C(Sc3ccccc3[N+](=O)[O-])CC1C(c1cccc([N+](=O)[O-])c1)N2 (stereo unspecified) | 0%
N=c1c[n+](CCc2ccc(O)cc2)[n-]o1 | 29%
COc1ccc(C2(CN)CCCC2)cc1OC | 8%
Cc1ccc(S(=O)(=O)Cc2ccc(C(=O)N3CCC4(CC3)OCCO4)o2)cc1 | 56%
CC(=O)c1ccc2c(c1)C1C(Cl)C(Sc3ccccc3[N+](=O)[O-])CC1C(c1ccccc1)N2 (stereo unspecified) | 33%
COc1ccc2[nH]cc(CCN=C(N)N)c2c1 | 16%
COc1cc2c(cc1OC)CC(C)(C)NC2 | 11%
